# PubChem BioAssay AID430 (Sanford-Burnham Center for Chemical Genomics, 2006)
# Screen size: about 63,000 compounds; about 1,100 (1.7%) were called active. The sample as a whole holds a higher share of actives than the screen did. Potency and affinity values are given separately. Values without a mark were called inactive. Cut-off read from the data, not from the text of the source: active = cytotoxicity above about 50%; inactive = the rest.
# Experiment: cytotoxicity in HPDE-C7 cells, cell-based, fluorescence, HTS (AID 430);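 note: cells exposed to compound for 48 hours before viability readout; 0% = vehicle and 100% = reference cytotoxic drug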
# Settings: HPDE-C7 pancreatic duct cells viability, at 10 µM, active compounds read high
row,SMILES,cytotoxicity
1,COc1cccc(C(=O)N(CN2CCCC2=O)c2ccccc2OC)c1,-0.2%
2,COc1cc(-c2ccc(NC(=O)CN3CCCCC3)c(OC)c2)ccc1NC(=O)CN1CCCCC1,-11.3%
3,CCOC(=O)N1CCN(c2c(N3CCc4ccccc4C3)c(=O)c2=O)CC1,-10.2%
4,Cn1c(-c2nonc2NC(=O)c2ccc(C(C)(C)C)cc2)nc2ccccc21,-0.1%
5,CCc1[nH]nc2c1C(c1cccc(OC(=O)N3CCOCC3)c1)C(C#N)=C(N)O2 (centres undefined),-34.3%
6,Cc1nc(Sc2nnnn2-c2ccccc2)c(C#N)c(C)c1C,-11.7%
7,CC(=NCc1ccccc1)C1=C(O)COC1=O,2.9%
8,COc1ccccc1-c1cc(C(=O)Nc2cccnc2)no1,79.8% (active)
9,COc1ccc(C(=O)CSc2nnc(-c3ccc(S(=O)(=O)N4CCOCC4)cc3)o2)cc1,56.1% (active)
10,Cn1c(NCc2ccccc2)nc2c1c(=O)n(Cc1ccccc1)c(=O)n2C,5.6%
11,CCN1CCN(C(=O)c2ccc3c(c2)N(Cc2ccc(F)cc2)C(=O)c2ccccc2S3=O)CC1 (centres undefined),-1.9%
12,CC(=O)Nc1ccc(S(=O)(=O)N2CCN(c3cc(C)ccc3C)CC2)cc1,7.6%
13,Cc1cc(C)c2c(CN3CCN(Cc4ccc5c(c4)OCO5)CC3)cc(=O)oc2c1C,44.1%
14,COc1ccc(OC)c(C2NC(=O)NC(C)=C2C(=O)Nc2ccc(C)cc2C)c1 (centres undefined),-13.3%
15,CCn1c(=O)c(C(=O)Nc2cccnc2)c(O)c2ccccc21,15.8%
16,Cc1cc(NC(c2cccnc2)c2c(C)[nH]c3ccccc23)no1 (centres undefined),5.2%
17,O=C1CCCC2=C1C(c1cccc(Br)c1)n1nc(-c3ccco3)nc1N2 (centres undefined),-0.5%
18,CCCOc1c(OC)cccc1C1CC(=O)Nc2cc3c(cc21)OCO3 (centres undefined),12.7%
19,CCCS(=O)(=O)N1CCC(C(=O)N2CCC(Cc3ccccc3)CC2)CC1,79.7% (active)
20,Cc1nn(C)c(C)c1S(=O)(=O)NC1CCCc2ccccc21 (centres undefined),-10%
21,Cc1ccc(C(=O)Nc2ccccc2N2CCN(C(=O)C(C)C)CC2)cc1C,-15%
22,COc1ccc(S(=O)(=O)Nc2cc(C)ccc2OC)cc1C,1.8%
23,CCC(=O)N1CC23C=CC(CC2CC12CCCCC2)O3 (centres undefined),-6.8%
24,CCN1CCN(c2ncc(C(=O)Nc3c(F)cc(F)cc3Br)c3ccccc23)CC1,18.4%
25,CSc1ccc(NC(=O)CC(C)=O)cc1,-11.5%

row,SMILES,cytotoxicity
1,Cc1cc(C)n(-c2nnc3n2N=C(c2ccccc2)CS3)n1,-0.3%
2,COc1ccc(CCNC(=O)COc2nsnc2N2CCOCC2)cc1OC,-12.4%
3,Cc1ccc2[nH]c(=O)c(CN(Cc3nnnn3Cc3ccccc3)C3CCCC3)cc2c1,-16.4%
4,CC1(C)c2ssc(=S)c2-c2ccccc2N1C(=O)c1ccco1,-13.6%
5,CCn1c(COc2ccc3c(c2)OCO3)nnc1SCC(=O)c1ccccc1,-1.4%
6,O=c1c2ccccc2nc(SCc2ccccc2)n1Cc1ccco1,8.4%
7,CCc1ccc2c(CN3CCc4ccccc43)cc(=O)oc2c1,-5.4%
8,CN(CCc1ccccn1)Cc1ccc(Cl)cc1,-13.4%
9,Clc1ccc(C2=Nn3c(nnc3-c3n[nH]c4c3CCC4)SC2)cc1Cl,76.8% (active)
10,c1csc(-c2csc(-c3cccs3)n2)c1,-4.7%
11,COC(=O)c1[nH]c2c(c1C)C(=O)CC(c1ccc(C)cc1)C2 (centres undefined),1.7%
12,CC1(C)CC(n2c(NCCO)nc3c(c2=O)C2(CCCC2)Cc2ccccc2-3)CCO1 (centres undefined),56.4% (active)
13,CNC(=O)NC(=O)CSc1cccc(C(F)(F)F)c1,-6.3%
14,O=C(CCCCn1c(=S)[nH]c2ccsc2c1=O)NCc1ccco1,-3%
15,COc1ccc(CCC(C(O)C(F)(F)F)S(=O)c2ccccc2)cc1 (centres undefined),-3.4%
16,O=C(NCC1(N2CCOCC2)CCCCC1)c1ccc(Cl)c(S(=O)(=O)NCc2ccco2)c1,-1.6%
17,COc1ccccc1-c1nnc2n1N=C(c1ccc(O)c(O)c1)CS2,60.1% (active)
18,CCOC(=O)N1CCN(Cc2nc3c(c(=O)[nH]c(=O)n3C)n2Cc2cc(C)ccc2C)CC1,-12.2%
19,Cc1ccc(-c2cc(-c3ccc(Cl)cc3)c(C#N)c(N)n2)o1,64.4% (active)
20,CC(=O)N1c2ccccc2N(Cc2ccc(C)cc2C)C(=O)C1(C)C,58.4% (active)
21,CCCN(CCC)S(=O)(=O)c1ccc(C(=O)Nc2nnc(-c3cccc(OC)c3)o2)cc1,66.4% (active)
22,Cc1ccc(/C=c2\sc3nc(-c4ccccc4Br)nn3c2=O)o1,2.6%
23,Cc1ccc(C)c(NC(=O)c2nnn(Cc3ccccc3C)c2N)c1,1.7%
24,Cc1ccc(S(=O)(=O)NCC(C)NS(=O)(=O)c2ccc(C)cc2)cc1 (centres undefined),-44.3%
